TGFb inhibitor: qHTS for Inhibitors of TGF-b | HepG2 CAGA-GFP TGF-b/SMAD3 reporter, GFP fluorescence, 18 h; TGF-beta stimulated, 500 pg/mL final | Potency, µM (titrated, usually from 46.1 µM), actives largely listed as inhibitors | hit rate 1.2% among 410,000 | AID 588855, 2011; note: nearly all actives have a fitted effect of over 65% in size
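TGF-beta reporter screen: HEPG2 CAGA-GFP, 1% FBS, 500 pg/mL TGF-beta final, 18 h; per-cell GFP summed per well; curves fitted and categorized by class.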
HT1080NT lethal: qHTS for induction of synthetic lethality in tumor cells producing 2HG: qHTS for the HT-1080-NT fibrosarcoma cell line; HT-1080-NT fibrosarcoma viability, CellTiter-Glo ATP luminescence, 48 h; Potency, µM (doses to about 46.1 µM), hits mostly cytotoxic; hit rate 1.6% among 360,000;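 note: NT is the 2HG producing partner of a matched IDH1 knockdown line; nearly all actives have a fitted effect of over 55% in size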
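750 cells/well, RPMI + 5% FBS; 2 h settle, compound pin-transfer, 48 h at 37 degrees C. CellTiter-Glo 10 min RT, luminescence. Normalized to DMSO and media-only wells.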
KB-V1 cytotox: qHTS assay for MDR1-selective chemotherapeutics: Primary screen using the drug-selected MDR subline cells KB-V1; KB-V1 MDR cells viability, CellTiter-Glo, 72 h; Potency, µM (series often up to 46.1 µM), actives largely listed as cytotoxic; hit rate 3.4% among 400,000; AID 1347076, 2019; note: nearly all actives have a fitted effect of over 60% in size
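Cytotoxicity toward P-gp-expressing KB-V1 cells was determined as loss of CellTiter-Glo luminescence after 72 h at 37 degrees C. Compounds were tested in quantitative HTS format across a concentration range, with curves fitted to normalized data.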
HepG2 tox: qHTS for Inhibitors of TGF-b: Cytotox Counterscreen. HepG2 CAGA-GFP viability, ATP luminescence, 18 h. Potency, µM (series often up to 46.1 µM), usual class: cytotoxic. hit rate 0.76% among 410,000
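CellTiter-Glo luminescence gave cytotoxicity after 18 hours at 37 degrees C. The cells were HepG2 CAGA-GFP in 1% FBS DMEM, stimulated with 500 pg/mL TGF-beta after compound addition. %Activity was normalised to no-cell wells (complete cell-killing) and DMSO (no toxicity), and curves were fitted and classified.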
KB-3-1 tox: qHTS assay for MDR1-selective chemotherapeutics: Primary screen using the parental adenocarcinoma cell KB-3-1; AID 1347075, 2019; Potency, µM (top dose mostly 46.1 µM), most hits filed as cytotoxic; hit rate 1.4% among 400,000; KB-3-1 viability, CellTiter-Glo ATP luminescence, 72 h; note: nearly all actives have a fitted effect of over 60% in size
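Viability of parental KB-3-1 cells, measured by CellTiter-Glo luminescence, followed a 72 h incubation at 37 °C with pinned compounds in phenol-red-free DMEM containing 10% FBS.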
HT1080 IDH1KD tx: qHTS for induction of synthetic lethality in tumor cells producing 2HG: qHTS for the HT-1080-IDH1KD cell line. hit rate 2% among 360,000. Potency, µM (top dose mostly 46.1 µM), usual class: cytotoxic. AID 686971, 2013. HT-1080 IDH1 knockdown viability, ATP luminescence, 48 h
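After a 2 h attachment period, IDH1KD HT-1080 cells took pin-transferred compound for 48 h at 37 °C; ATP-based luminescence after 10 min room-temperature reagent incubation reported viability.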
Hits are given with their value; . = inactive; ? = inconclusive; / = no result given; ! = a repeat was not active; [ ] = another dose, or the depositor's remark. This is a sample that favours compounds with a hit; in the whole collection about 6.6% have one here. Calls come from the whole dose curve; as a rule, active = well fitted curve in the direction sought with a large enough effect; inconclusive = small, poorly fitted or top-dose-only effect, or another doubt; inactive = no such curve, though single readings can be large; an effect the other way counts as inactive or inconclusive.

SMILES | TGFb inhibitor | HT1080NT lethal | KB-V1 cytotox | HepG2 tox | KB-3-1 tox | HT1080 IDH1KD tx
CN1CCN(C(=O)/C=C/c2ccc([N+](=O)[O-])o2)CC1 | 11µM | ? | . | . | . | 21µM
CC(=O)N1CCCc2cc(S(=O)(=O)N3CCC(N(C)C(C)C)CC3)ccc21 | . | / | . | . | . | /
CC(C)C[C@H]1CNC(=S)N1C[C@H]1CCCN1C[C@H](Cc1ccccc1)N1C[C@H](Cc2ccc(O)cc2)N(CC2CCCCC2)C1=S | 11µM | 15µM | ? | . | ? | 16µM
COc1nc(N/N=C/c2ccc(-c3ccccc3[N+](=O)[O-])o2)nc(N2CCOCC2)n1 | . | . | ? | . | ? | .
COc1ccc(Cl)cc1NC(=O)CSC1=Nc2ccccc2C2=NC(CC(=O)NCc3cccs3)C(=O)N12 (centres undefined) | . | / | . | . | . | /
CN(C)C(=S)N=c1ssc(=S)n1Cc1cccnc1 | 3.2µM | . | ? | . | ? | .
Cc1ccccc1NC1=NC2(CCCC2)N=C(N)N1 | . | . | ? | . | ? | .
NNC(=O)Nc1cccc(C(F)(F)F)c1 | . | . | ? | . | . | .
CC1Cc2ccccc2N1C(=O)COC(=O)c1c2c(nc3ccccc13)CCCCC2 (centres undefined) | . | . | 9.2µM | . | ? | .
COc1ccc2nc3n(c(=O)c2c1)-c1cc2ccccc2cc1C(=O)NC3Cc1ccccc1 (centres undefined) | . | . | ? | . | 12µM | .
Cc1cc(Cl)ccc1NS(=O)(=O)c1ccc2c(c1)CC(C)N2C(=O)C1CCC1 (centres undefined) | 11µM | / | . | . | ? | /
CCNc1nc(-c2sc(NC(=O)C(C)(C)C)nc2C)c(-n2cc(-c3ccccc3)nn2)s1 | / | ? | 18µM | / | ? | ?
CCOC(=O)COc1ccc(S(=O)(=O)NCc2ccncc2)cc1 | . | ? | . | . | ? | ?
O=C(/C=C/c1cccs1)N1CCN(Cc2ccc3c(c2)OCO3)CC1 | . | . | 18µM | . | . | .
CC(=O)c1cn(CCOc2cc(C)ccc2C)c2ccccc12 | . | ? | 2.06µM | . | ? | 9.2µM
COc1cc2c(oc(=O)c3cc(C)cc(OC)c32)c2c(C3OC(C)C(O)C(C)(O)C3O)ccc(O)c12 (centres undefined) | 7.08µM | ? | ? | . | ? | ?
CC1=CSC2=NC(=O)/C(=C\c3cccn3-c3ccc([N+](=O)[O-])cc3)C(=N)N12 | . | . | 2.9µM | . | . | .
CC(C)c1nnc(NC(=O)CCS(=O)(=O)c2nc(-c3cccs3)cc(C(F)(F)F)n2)s1 | 14.1µM | ? | . | . | . | ?
COCc1nnc(NC(=O)c2ccc(S(=O)(=O)N3CCCc4ccccc43)cc2)o1 | . | 14.6µM | ? | . | ? | 20.6µM
N#C/C(=C\c1cccc([N+](=O)[O-])c1)c1nnc2n1CCCCC2 | . | . | . | . | . | .
COc1ccc(NC(=O)c2nc(SCc3ccccc3F)ncc2Cl)cc1 | . | / | . | . | . | /
O=S1(=O)c2ccccc2N(Cc2cccc(F)c2)c2ccccc21 | . | / | . | . | . | /
CN(CC(=O)Nc1ccc(F)cc1)C(=O)CSc1nnc(Cc2ccccc2)o1 | . | . | 16.4µM | . | . | .
O=C(COC(=O)c1ccc(S(=O)(=O)N2CCCC2)cc1)Nc1cccc(Br)c1 | . | . | . | . | . | .
O=C1NC(Cc2ccc(O)cc2)c2nc3ccc(Br)cc3c(=O)n2-c2ncccc21 (centres undefined) | . | . | . | . | . | .
SMILES | TGFb inhibitor | HT1080NT lethal | KB-V1 cytotox | HepG2 tox | KB-3-1 tox | HT1080 IDH1KD tx
COc1ccccc1N1CCN(S(=O)(=O)c2c(C)sc3ncn(CC(=O)N(C)c4ccc(C(C)C)cc4)c(=O)c23)CC1 | . | / | . | . | . | /
Cc1c(O)ccc(C(=O)CN2CCN(Cc3ccc4c(c3)OCO4)CC2)c1O | . | . | 23µM | . | . | .
CCOc1ccc(N(C(=O)/C=C/C(=O)Nc2cc(C)on2)C(C(=O)NC2CCCC2)c2ccccc2C)cc1 (centres undefined) | . | . | ? | . | 9.2µM | .
Cc1nc2ccc(S(=O)(=O)N(CC(=O)Nc3ccc(F)cc3F)Cc3ccccc3)cc2s1 | ? | / | . | . | . | /
Cn1c(CSCc2ccccc2Cl)nnc1SCC(=O)Nc1nccs1 | ? | . | 20.6µM | . | . | .[9.24 µM]
CCc1ccc(CNC(=O)c2cnc3sc(N4CCCC4)nn3c2=O)cc1 | ? | / | / | . | / | /
COc1cccc(CNC(=O)CCc2nnc3n(C)c(=O)c4sccc4n23)c1 | / | / | / | . | / | /
CCN(c1ccccc1C)S(=O)(=O)c1nnc(NC(=O)c2ccc(OC)c(OC)c2)s1 | . | / | / | . | / | /
CCOC(=O)N1CCN(Cc2nc(N)nc(Nc3ccc(Oc4ccccc4)cc3)n2)CC1 | ? | 16µM | 13µM | . | . | ?
O=C(NNC(=S)NC(=O)C12CC3CC(CC(C3)C1)C2)c1ccncc1 | . | 13µM | ? | . | ? | 7.9µM
Cc1cc(=O)oc2c1ccc1oc(/C(=N/O)c3ccccc3)c(C)c12 | ? | ? | 21µM | . | ? | ?
CCc1ccc2nc(-c3cccc(C)c3)nc(SCC(=O)NCC3CCCO3)c2c1 (centres undefined) | . | . | 2.59µM | . | . | .
O=C(N/N=C/c1ccc(Cl)cc1)c1sccc1OCc1ccc(F)cc1 | . | 2.59µM | 1.3µM | . | 1.46µM | 1.3µM
COc1ccc(Cc2c3cc(OC)c(OC)cc3cc[n+]2C)cc1OC | . | . | . | . | . | .
Cc1[nH]nc(N=CC2=C(O)CC(c3ccco3)CC2=O)c1-c1ccccc1 (centres undefined) | . | ? | 16.4µM! | . | . | .
CCOC(=O)c1c(NC(=O)N/N=C/c2ccccc2OCC)sc(C(C)=O)c1C | . | . | ? | . | 16µM | .
Cc1ccc(NC(=O)c2cccc(OCc3c(C)noc3C)c2)c(C)c1 | . | . | ? | . | ? | .
COc1cc(OC)c(NC(=O)NC(C)c2c(-n3cccc3)sc(C)c2C)cc1Cl (centres undefined) | / | / | / | . | / | /
CCOC(=O)COc1cc(C)c(Cl)cc1C(=O)c1ccn2nc(-c3ccc(OC)cc3)cc2n1 | . | / | . | . | . | /
Cc1cc(C(O)c2ncc(-c3ccc(Oc4ccccc4)cc3)[nH]2)ccc1F (centres undefined) | ? | 18µM | ? | . | ? | 10µM
O=S(=O)(c1ccc(F)cc1)N1CCN(CC(O)COc2ccccc2F)CC1 (centres undefined) | . | . | . | . | . | .
COc1cc2ccccc2cc1C(=O)N/N=C/c1cccs1 | . | ? | 9.2µM | . | 2.3µM | 4.1µM
COc1ccc(/C=C/c2ccc3ccccc3[n+]2C)cc1OC | . | . | . | . | 10µM! | .
COc1ccccc1-[n+]1c(C)cc(/C=C2\Sc3ccccc3N2C)cc1C | . | 2.59µM | 9.2µM | . | 0.291µM | 0.581µM

Screening data as filed in PubChem BioAssay.
